Structures are written as SMILES. The panel holds about 83,000 compounds, 20% with a hit somewhere; the sample as a whole holds those more often.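 Compound tested at a single concentration for 48 hours in 96-well plates; a percent growth value below 10 was scored as active.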 The source made the active and inactive calls.

Our source for the growth values is PubChem BioAssay (NCI).

This experiment deals with SF-539 CNS. Kind of experiment: NCI-60 one-dose screen, 48 h (100 = growth as untreated, 0 = no growth, -100 = all killed). To be noted: 10 µM unless noted.
Turning to `COc1cc(C(=O)/C=C/c2c(-c3ccc(F)cc3)nc3sccn23)cc(OC)c1OC`, the growth was -57.9% (active).

Regarding `Nc1nc(N)c2c(n1)NC(c1ccc(F)cc1)C1CCc3ccccc3C1=N2` (centres undefined), the growth is 56.8% (inactive).

Consider `COc1ccc(-c2cc(-c3ccc(Cl)cc3)nc(NCCCCNc3ccnc4cc(Cl)ccc34)n2)cc1`, for which the growth was 64.8% (inactive).

Turning to `Cc1cc(C)nc(SCC(=O)Nc2cccc(N=Cc3ccccc3O)c2)n1`, the growth was 100% (inactive).

Take `O=C(Nc1ccc(Nc2ccncc2)cc1)c1ccc([N+](=O)[O-])cc1`: the growth was 88.8% (inactive).

Regarding `O=C1COCCN1c1ccc(NCc2cn(Cc3cccc4ccccc34)c3ccccc23)cc1`, the growth was 95.6% (inactive).

Take `O=C1/C(=C\c2cccn2Cc2ccccc2)c2ccccc2N1c1c(Cl)cccc1Cl`: the growth was 95.4% (inactive).

Turning to `CCCCCN(CCCCC)CCCCCCCCN1CCCc2ccccc21`, the growth is 107% (inactive).

Regarding `CC(C)CSc1ncnc2nc[nH]c12`, the growth was 88.4% (inactive).

For the compound `CCN(CC)CCCC(C)Nc1ccnc2cc(Cl)c(SCc3ccccc3)cc12` (centres undefined), the growth is -89.5% (active).

With `O=C(Nc1ccc(C(=O)/C=C/c2ccc(N3CCOCC3)cc2)cc1)Nc1ccc([N+](=O)[O-])cc1`, the growth was 109% (inactive).

`Cc1ccc(-c2cn(C/C=C3\C=CN(S(=O)(=O)c4ccccc4)CC3)nn2)cc1`: the growth was 100% (inactive).

Take `CCOc1ccc2sc(NS(=O)(=O)c3ccc(N)cc3)nc2c1`: the growth is 99.5% (inactive).

In the case of `O=C(NCCCNC(=O)OCc1ccc2c(Br)cc(Br)c(O)c2n1)OCc1ccc2c(Br)cc(Br)c(O)c2n1`, the growth was -96.8% (active).
